This note sets out measurements from PubChem BioAssay (NCI).

Compounds without any hit were thinned out: in the full panel of roughly 83,000, 20% have a hit.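 Note: values are percent growth. 100 is the growth of untreated cells, values between 100 and 0 indicate rising inhibition; between -100 and 0 indicates cell death.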 Values without a mark were called inactive. Active and inactive are the calls of the source. How the source made its calls: active means growth percent below 10; inactive means the rest.

Among the test systems are RPMI-8226 leukemia; OVCAR-8 ovarian; OVCAR-5 ovarian; OVCAR-4 ovarian; SK-OV-3 ovarian; IGROV1 ovarian; HS 578T breast; NCI/ADR-RES ovarian; T-47D breast; BT-549 breast; MDA-MB-435 melanoma; SW-620 colon; MCF7 breast; HCT-116 colon; HCC-2998 colon; KM12 colon.
Common to all, as to assay: NCI-60 one-dose screen, 48 h (100 = growth as untreated, 0 = no growth, -100 = all killed)
Common to all, as to details: 10 µM unless noted

Take `COc1cc2c3c(n(CCCN4CCC[C@H]4C(N)=O)c(=O)c2cc1OC)-c1cc2c(cc1C3=O)OCO2`: the growth with RPMI-8226 leukemia is -26.3% (active); in the assay on OVCAR-8 ovarian, -44.9% (active); in the assay with OVCAR-5 ovarian, 26.6%; in the assay on OVCAR-4 ovarian it was 21.7%; in the assay on SK-OV-3 ovarian, -22.7% (active); in the assay with IGROV1 ovarian, 33.7%. Also, the growth with HS 578T breast is 70.9%; in the assay on NCI/ADR-RES ovarian it was 9.81% (active); with T-47D breast, -11.4% (active); in the assay on BT-549 breast, 27.3%; in the assay on MDA-MB-435 melanoma, 31.8%; in the assay on SW-620 colon, 19.7%. In addition, the growth in the assay on MCF7 breast was -0.242% (active); with HCT-116 colon it was 5.37% (active); in the assay with HCC-2998 colon it was 30.5%; with KM12 colon, 26.1%.

With `Cn1cc(-c2nn3c(=O)cc(-c4ccccc4)nc3s2)c2cc(F)ccc21`, the growth is 69.2% with RPMI-8226 leukemia; 36.6% in the assay with OVCAR-8 ovarian; 75.1% in the assay on OVCAR-5 ovarian; 47.5% with OVCAR-4 ovarian; 68.4% in the assay with SK-OV-3 ovarian; 65.2% with IGROV1 ovarian. Also, the growth in the assay with HS 578T breast was 60.9%; in the assay on NCI/ADR-RES ovarian it was 42.2%; in the assay with T-47D breast, 64.2%; in the assay on BT-549 breast, 67%; in the assay with MDA-MB-435 melanoma, -5.19% (active); in the assay on SW-620 colon, 41.9%. Besides, the growth with MCF7 breast was 34.5%; with HCT-116 colon, 32.6%; in the assay on HCC-2998 colon it was 79.5%; in the assay on KM12 colon, 55.2%.

As to `CS(=O)(=O)c1ccc2c(c1)c1c(n2C(=O)c2ccc(Cl)cc2)CCCC1`, the growth with RPMI-8226 leukemia is 15.4%; with OVCAR-8 ovarian, 35.3%; in the assay on OVCAR-5 ovarian, 50.3%; with OVCAR-4 ovarian it was 66.4%; in the assay with SK-OV-3 ovarian it was 90.3%; with IGROV1 ovarian it was 46.2%. The growth with HS 578T breast was -0.806% (active); in the assay on NCI/ADR-RES ovarian, 25.7%; in the assay on T-47D breast, 18.1%; in the assay with BT-549 breast, 33%; in the assay with MDA-MB-435 melanoma, -24.3% (active); in the assay on SW-620 colon it was 13.6%. In addition, the growth with MCF7 breast is 17.8%; in the assay on HCT-116 colon, 27.6%; with HCC-2998 colon it was 59.9%; in the assay on KM12 colon it was 29.8%.

For `Cn1c2ccccc2c2c3c(c4c5ccc(Br)cc5oc4c21)C(=O)N(O)C3=O`, the growth in the assay on RPMI-8226 leukemia was 64.6%; in the assay with OVCAR-8 ovarian, 73.1%; with OVCAR-5 ovarian it was 110%; in the assay with OVCAR-4 ovarian it was 85.3%; in the assay on SK-OV-3 ovarian, 101%; in the assay with IGROV1 ovarian, 69.7%. Besides, the growth is 102% with HS 578T breast; 92.5% in the assay on NCI/ADR-RES ovarian; 19.5% in the assay with T-47D breast; 64.9% in the assay on BT-549 breast; 88.5% in the assay on MDA-MB-435 melanoma; 59.3% with SW-620 colon. Moreover, the growth was 19.2% in the assay on MCF7 breast, 65.7% with HCT-116 colon, 91.8% in the assay on HCC-2998 colon and 92.4% in the assay with KM12 colon.

Regarding `CN1C(=O)/C(=C/C=C/c2ccco2)SC1=S`, the growth is 64.4% in the assay with RPMI-8226 leukemia; 71.1% with OVCAR-8 ovarian; 87.5% in the assay with OVCAR-5 ovarian; 96.1% with OVCAR-4 ovarian; 98.9% with SK-OV-3 ovarian; 54.3% with IGROV1 ovarian. Further, the growth is 98.1% in the assay on HS 578T breast; 75.6% in the assay with NCI/ADR-RES ovarian; 63% in the assay on T-47D breast; 55.1% in the assay with BT-549 breast; 95.8% in the assay on MDA-MB-435 melanoma; 104% in the assay with SW-620 colon. In addition, the growth in the assay with MCF7 breast is 24.2%; with HCT-116 colon, 54.4%; in the assay with HCC-2998 colon, 99.2%; in the assay with KM12 colon it was 91.3%.

As for `C/C(=N\NC(=O)CSc1nc2sc3c(c2c(=O)n1-c1ccccc1)CCC(C)C3)c1ccc(Cl)cc1` (stereo not drawn), the growth in the assay with RPMI-8226 leukemia is 24.9%; in the assay on OVCAR-8 ovarian it was 18.8%; with OVCAR-5 ovarian it was 50%; in the assay on OVCAR-4 ovarian it was 29.3%; in the assay with SK-OV-3 ovarian, 57.4%; in the assay with IGROV1 ovarian it was 19.2%. Also, the growth was 61.9% in the assay on HS 578T breast; 12.4% in the assay with NCI/ADR-RES ovarian; 46.4% in the assay with T-47D breast; 36.8% in the assay with BT-549 breast; 30.1% in the assay on MDA-MB-435 melanoma; 31.6% in the assay with SW-620 colon. Moreover, the growth in the assay on MCF7 breast was 14%; in the assay on HCT-116 colon it was 26.6%; in the assay on HCC-2998 colon, 45.4%; in the assay with KM12 colon it was 25.1%.

`O=C(Cn1cc(CN2C(=O)c3ccc([N+](=O)[O-])cc3C2=O)nn1)Nc1ccc(F)cc1Cl`: the growth is 100% with RPMI-8226 leukemia; 96.8% in the assay on OVCAR-8 ovarian; 102% with OVCAR-5 ovarian; 106% in the assay on OVCAR-4 ovarian; 89.7% in the assay with SK-OV-3 ovarian; 100% with IGROV1 ovarian. Besides, the growth in the assay with HS 578T breast was 111%; in the assay on NCI/ADR-RES ovarian it was 98.3%; with T-47D breast, 95.4%; in the assay with BT-549 breast it was 92.4%; in the assay with MDA-MB-435 melanoma, 101%; in the assay on SW-620 colon, 99.6%. Moreover, the growth is 93.3% in the assay on MCF7 breast, 102% with HCT-116 colon, 100% with HCC-2998 colon and 105% in the assay on KM12 colon.

Turning to `C/C(Cc1ccc(Cl)cc1)=C(/c1ccccc1)c1ccc(OCCN)cc1`, the growth with RPMI-8226 leukemia is 101%; in the assay with OVCAR-8 ovarian it was 101%; in the assay with OVCAR-5 ovarian, 97.4%; with OVCAR-4 ovarian, 101%; with SK-OV-3 ovarian, 117%; in the assay with IGROV1 ovarian, 98.3%. Besides, the growth is 97.1% in the assay with HS 578T breast; 94.8% in the assay with NCI/ADR-RES ovarian; 101% with T-47D breast; 95.3% in the assay with BT-549 breast; 95.1% in the assay on MDA-MB-435 melanoma; 102% with SW-620 colon. The growth was 102% in the assay with HCT-116 colon, 99% with HCC-2998 colon and 103% in the assay with KM12 colon.

For `Cc1ccc(C2CC(c3ccc(Nc4nc(NCCO)nc(Nc5ccc(Cl)cc5)n4)cc3)=Nc3c(N)nc(N)nc3N2)cc1` (stereo not drawn), the growth was -55.4% (active) with RPMI-8226 leukemia; -81% (active) in the assay with OVCAR-8 ovarian; -63.3% (active) with OVCAR-5 ovarian; -54.4% (active) in the assay on OVCAR-4 ovarian; 114% with SK-OV-3 ovarian; -63.3% (active) in the assay with IGROV1 ovarian. The growth is 11.9% in the assay with HS 578T breast; -39.8% (active) with NCI/ADR-RES ovarian; 60.1% in the assay on T-47D breast; 80.7% with BT-549 breast; -93.1% (active) in the assay with MDA-MB-435 melanoma; -88.9% (active) with SW-620 colon. For the same compound, the growth was -68.4% (active) with MCF7 breast, -97% (active) in the assay with HCT-116 colon, -65.3% (active) in the assay with HCC-2998 colon and -88% (active) with KM12 colon.
